Experimental findings from PubChem BioAssay (NCI) are described below.

What all share (assay): NCI-60 one-dose screen, 48 h (100 = growth as untreated, 0 = no growth, -100 = all killed)
The subject of test [1] is SK-MEL-2 melanoma. Particulars: 10 µM.
Test [2] relates to EKVX NSCLC. Particulars: 10 µM.
Test [3] concerns SN12C renal. Conditions: 10 µM.
The test system of test [4] is UO-31 renal. Particulars: 10 µM.
For test [5], the system named is TK-10 renal. Conditions: 10 µM unless noted.
The test system of test [6] is ACHN renal. Conditions: 10 µM.
Test [7] deals with CAKI-1 renal. Conditions: 10 µM.
Test [8] concerns A498 renal. Particulars: 10 µM.
The test system of test [9] is CCRF-CEM leukemia. Conditions: 10 µM.
The test system of test [10] is MOLT-4 leukemia. Particulars: 10 µM.
Test [11] concerns SR leukemia. Conditions: 10 µM.
In test [12] the test system is RPMI-8226 leukemia. Particulars: 10 µM.
Test [13] deals with OVCAR-8 ovarian. Conditions: 10 µM.
The subject of test [14] is OVCAR-5 ovarian. Particulars: 10 µM.
Test [15] relates to OVCAR-4 ovarian. Particulars: 10 µM.
Test [16] has as its system SK-OV-3 ovarian. Particulars: 10 µM.
The test system of test [17] is IGROV1 ovarian. Particulars: 10 µM.
In test [18] the test system is OVCAR-3 ovarian. Conditions: 10 µM.
For test [19], the system named is HS 578T breast. Conditions: 10 µM.
Test [20] concerns NCI/ADR-RES ovarian. Particulars: 10 µM.

Each structure is given as a SMILES string. Compounds without any hit were thinned out: in the full panel of roughly 83,000, 20% have a hit.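 Assay: single dose, 48 h. Readout: percent growth (0 = no net growth; negative = cell death). Active: <10.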 Values without a mark were called inactive. The source made the active and inactive calls.

As to `FC(F)(F)c1ccc2c(c1)N(CCCN1CCN(C3CC3)CC1)c1ccccc1S2`, the growth was 90.4% in test [1]; 86.8% in test [2]; 47.7% in test [3]; 17.6% in [4]; 80% in test [5]; 78.1% in test [6]. Also, the growth is 17.3% in test [7]; 9.76% (active) in [8]; 26.5% in [9]; 34% in [10]; 7.62% (active) in test [11]; 51.9% in [12]. Besides, the growth in [13] was 46.9%; in test [14] it was 89.7%; in test [15], 73.6%; in [16] it was 83.9%; in test [17] it was 50.2%; in test [18], 24.9%. Further, the figures for the growth in test [19] and in test [20] were 75.3% and 61.2%, respectively.

As to `Cc1cc(OCCO)cc(C)c1Cl`, the growth in test [1] is 117%; in test [2], 142%; in test [3] it was 98.9%; in test [4] it was 109%; in test [5] it was 123%; in test [6] it was 116%. Besides, the growth in test [7] is 115%; in [8] it was 102%; in test [9] it was 96.3%; in test [10], 100%; in [11], 124%; in [12], 102%. The growth in [13] is 106%; in test [14], 115%; in [15] it was 122%; in [16] it was 117%; in test [17], 113%; in test [18] it was 118%. Also, the growth in test [19] was 104%; in test [20], 108%.

For `CCOC(=O)Nc1cc2c(c(N)n1)N=C(c1ccccc1)CO2`, the growth is 19.1% in test [1]; 33.4% in test [2]; 29.3% in test [3]; 21.3% in [4]; 53.3% in [5]; 49.9% in [6]. Further, the growth in test [7] is 24.2%; in [8] it was 52%; in test [9], 13.5%; in test [10], 15.7%; in test [11], 6.89% (active); in test [12] it was 29.3%. The growth in [13] was 14.5%; in [14] it was 57.4%; in test [15], 49.4%; in test [16] it was 22.8%; in test [17], 25.2%; in test [18], -28.2% (active). The growth in test [19] is 50.1%; in [20], 13.4%.

Regarding `CC(=O)OC1CC2C(C)(C)OC3CC(=O)OCC32C2CCC3(C)C(=CCC3c3ccoc3)C12C` (stereo not given), the growth in [1] is 99.5%; in test [2], 102%; in [3] it was 105%; in [4], 86.9%; in test [5], 107%; in test [6], 101%. Also, the growth in test [7] is 98.7%; in test [8], 110%; in test [9], 101%; in test [10] it was 90.8%; in test [11], 91.1%; in test [12], 72.8%. For the same compound, the growth in test [13] was 108%; in test [14], 95.9%; in test [15] it was 105%; in test [16], 108%; in test [17], 58.2%; in test [18] it was 93.8%. Besides, the growth in test [19] was 93.6%; in [20], 124%.

On to `S=C1CCCCCN1`, for which the growth in test [1] is 105%; in test [2], 98.1%; in [3], 100%; in test [4], 82.5%; in test [5], 109%; in test [6] it was 99.1%. The growth in [7] is 93.9%; in [8], 101%; in test [9] it was 107%; in test [10], 111%; in [11], 102%; in test [12], 98.3%. The growth was 104% in test [13]; 103% in [14]; 111% in test [15]; 119% in [16]; 110% in test [17]; 115% in test [18]. In addition, the growth is 105% in test [19] and 104% in [20].

As to `N#CCc1ccc([N+](=O)[O-])cc1`, the growth in test [1] is 107%; in test [2], 97.8%; in [3], 101%; in test [4] it was 72.1%; in test [5], 107%; in [6] it was 103%. In addition, the growth in test [7] was 93%; in [8], 90.7%; in [9] it was 100%; in [10] it was 74.2%; in test [11] it was 105%; in test [12] it was 109%. Besides, the growth in test [13] was 89.5%; in test [14], 119%; in [15], 111%; in [16], 101%; in [17] it was 135%; in test [18] it was 117%. In addition, the growth in [19] is 98%; in [20], 106%.

In the case of `CN(c1ccccc1)c1ncnc2c1ncn2C`, the growth was 100% in test [1]; 102% in test [2]; 98% in test [3]; 79.9% in [4]; 105% in test [5]; 101% in test [6]. Moreover, the growth in test [7] was 94%; in test [8], 88.4%; in test [9], 99.1%; in test [10], 95.6%; in test [11] it was 98.2%; in test [12], 106%. Further, the growth is 102% in test [13]; 121% in [14]; 103% in [15]; 105% in test [16]; 118% in test [17]; 111% in test [18]. The growth in test [19] is 103%; in [20], 105%.

For the compound `O=C(O)C(Cc1ccccc1)C(=O)O`, the growth in test [1] is 111%; in [2], 106%; in test [3], 103%; in test [4] it was 91.6%; in test [5] it was 105%; in test [6], 111%. The growth in test [7] was 102%; in test [8], 89.1%; in test [9] it was 97.9%; in test [10], 116%; in [11] it was 101%; in test [12], 109%. Further, the growth is 109% in test [13]; 111% in test [14]; 96.3% in test [15]; 103% in test [16]; 113% in [17]; 110% in [18]. Moreover, the growth is 104% in test [19] and 106% in [20].
